The whole screen tested about 52,000 compounds, of which about 4,300 (8.3%) were called active. This is one part of a sample in which actives are shown more often than they occur. A number with no mark means an inactive call. Rule as the data show it: active = survival mostly below about 52% (no sharp cut-off); inactive = mostly above about 56%.

For this assay, the system named is DeltatarO mutant. Description: growth inhibition of S. aureus wild type versus tarO mutant, primary screen, teichoic acid synthesis inhibitors, RN4220, OD600 (AID 463173). The conditions noted are these: OD600, 18 h, stronger effect = lower value, screened at 18.75 µg/mL (by protocol).
As for `COC(=O)c1ccc(CN(Cc2ccc(OC)c(OC)c2)S(=O)(=O)c2cc(C(=O)Nc3cccc(C)c3)ccc2F)cc1`, the survival was 86%.

As for `Cc1c(NC(=O)c2ccc(Br)o2)cccc1-c1nc2ccccc2o1`, the survival was 60%.

Regarding `COc1ccc(CNC(=O)c2cc(-c3ccc(Br)s3)nc3ccccc23)cc1`, the survival was 77%.

As for `CCCCOC(=O)c1ccc(NC(=O)/C(C#N)=C/c2ccc(-c3ccccc3)o2)cc1`, the survival is 32% (active).

For the molecule `Cc1cc(OC(C)C(=O)N(Cc2ccco2)Cc2ccccc2F)cc(C)c1Cl` (stereo unspecified), the survival is 81%.

Turning to `O=C(CSc1nc2ccccc2n1Cc1ccc(F)cc1)N1CCN(c2ccc(F)cc2)CC1`, the survival was 92%.

Consider `CCOC(=O)c1c(S(=O)(=O)N2CCCC(C(=O)Nc3cc(C)ccc3OC)C2)c(C)n(C)c1C` (stereo unspecified), for which the survival is 75%.

Regarding `Cc1ccc(N2C(=O)[C@@H]3CSC(c4ccc(Cl)cc4)N3C2=O)cc1` (stereo partly specified), the survival was 69%.

`CC(=O)Nc1ccc2nc(SCc3ccccc3)sc2c1`: the survival was 63%.

For the molecule `CCOc1ccc(CNC(=O)Cn2c(=O)c3cccn3c3cccnc32)cc1`, the survival was 70%.

With `N#CC1=C(N)OC2=C(CCc3ccccc32)C1c1ccccc1` (stereo unspecified), the survival was 2% (active).

For the molecule `CCc1ccc(NC(=O)CSc2nnc(-c3nonc3NC(C)=O)n2-c2ccccc2)cc1`, the survival was 43% (active).

Regarding `CCOC(=O)N1CCC(NC(=O)c2c(C)nn(-c3cccc(C)c3)c2-n2cccc2)CC1`, the survival is 89%.

On to `Cc1cc(C(F)(F)F)n2nc(C)cc2n1`, for which the survival was 68%.

As to `CN(C(=O)c1cc2sccc2n1Cc1ccc(F)cc1)C1CCCCC1`, the survival is 88%.

Regarding `CCc1ccc(CNC(=O)c2cc3c(=O)n(Cc4cccs4)ccc3nc2C)cc1`, the survival is 32% (active).

On to `COc1ccc2c(c1)CCc1c(C(=O)Nc3cnn(Cc4ccc(Cl)cc4Cl)c3)noc1-2`, for which the survival is 142%.

Turning to `O=C1CN(C(=O)COc2ccc(Cl)cc2)C(c2ccccc2)c2cc(Br)ccc2N1` (stereo unspecified), the survival is 60%.

For `O=C(Nc1ccc(OC(F)(F)F)cc1)c1cc2c(=O)n3ccccc3nc2s1`, the survival was 87%.

Turning to `CC(C(=O)NCc1ccccc1)n1ccc2cc(S(=O)(=O)N3CCCC3)ccc21` (stereo unspecified), the survival is 20% (active).

As for `CC(C)NC(=O)c1ccc(CSc2nc3ccncc3n2Cc2cccc(F)c2)cc1`, the survival is 77%.

Consider `Cc1cc(C(=O)NCc2ccccc2)c2c(C)nn(-c3cccc(F)c3)c2n1`, for which the survival is 55%.

`CC1CCCN(C(=O)CCS(=O)(=O)c2cc3c(cc2Cl)NC(=O)CO3)C1` (stereo unspecified): the survival is 84%.

As to `COc1ccc(NC(=O)c2c(NCc3cccc(OC)c3)sc3c2CCCC3)cc1`, the survival was 86%.

On to `CCC1CN(C(=O)N2CCC(C(=O)NCc3cccc(C)c3)CC2)c2ccccc2O1` (stereo unspecified), for which the survival was 77%.

Consider `COc1cc(C(=O)Nc2nnc(S(=O)(=O)N(C)c3ccccc3)s2)cc(OC)c1OC`, for which the survival was 40% (active).

In the case of `CCN(CC)C(=O)CSc1nc(-c2ccc(C)cc2)nc2c1Cc1c(CO)cnc(C)c1O2`, the survival was 39% (active).

On to `CCOc1ccc(-n2c(SCC(=O)N3CCCCC3)nc3c([nH]c4ccccc43)c2=O)cc1`, for which the survival was 107%.

Consider `O=C(Nc1cccc(Cl)c1)c1cc(S(=O)(=O)N2CCCc3ccccc32)ccc1F`, for which the survival was 108%.

As to `CCOC(=O)c1ccc(NC(=O)c2csnn2)cc1`, the survival is 104%.

Turning to `O=C(NC1CCCCC1)NC1CCN(Cc2nnnn2Cc2ccc(F)cc2)CC1`, the survival is 88%.

As for `COc1cccc(-c2nc(CSCC(=O)NCCc3ccc(Cl)cc3)c(C)o2)c1`, the survival is -4% (active).

On to `Cc1ccc(-c2nc(CS(=O)CC(=O)N3CCN(c4ccccc4)CC3)c(C)o2)cc1` (stereo unspecified), for which the survival is 62%.

Turning to `CCCOc1ccc(C2C3CN(CC)CC=C3C(C#N)=C(N)C2(C#N)C#N)cc1OC` (stereo unspecified), the survival was 0% (active).

Take `COc1cc(OC)c(NC(=O)CC(c2cccs2)N2Cc3ccccc3C2=O)cc1Cl` (stereo unspecified): the survival was 92%.

As for `O=C(Cn1c(=O)n(-c2ccccc2Cl)c(=O)c2sc3ccccc3c21)NC1CCCCC1`, the survival is 109%.

Take `CCN(C(=O)Cc1ccccc1OC)c1nnc(-c2ccncc2)s1`: the survival is 70%.

As for `Cc1ccc2oc(-c3ccc(C)c(NC(=O)/C=C/c4ccco4)c3)nc2c1`, the survival was 58%.

`CCOc1ccccc1NC(=O)c1sc2nc3c(cc2c1N)CN(Cc1ccccc1)CC3`: the survival was 63%.

For `CCCCCCNc1nc(Oc2ccccc2)nc(Oc2ccccc2)n1`, the survival is 62%.

As to `COc1ccc(NCc2nc3ccccc3n2CCOc2ccc(C)cc2)cc1`, the survival was 17% (active).

Consider `CCN(c1ccc(C)cc1C)S(=O)(=O)c1nnc(NC(=O)c2ccccc2OC)s1`, for which the survival is 55%.

As for `Cc1ccc(-c2nnc(Nc3ccc(O)cc3)c3ccccc23)cc1S(=O)(=O)N1CCCCC1`, the survival is 104%.

Turning to `COc1ccc(OC)c(Nc2c3c(nc4ccccc24)CCC3)c1`, the survival is 94%.

On to `COc1ccc(C(=O)COC(=O)c2cc(-c3cccs3)nc3ccccc23)cc1`, for which the survival was 58%.

Take `O=C(CSc1nc2c([nH]c3ccccc32)c(=O)n1-c1cccc(Cl)c1)N1CCc2ccccc21`: the survival is 73%.

With `CCOC(=O)C1=C(CS(=O)(=O)c2ccc(Br)cc2)NC(=O)NC1c1ccccc1` (stereo unspecified), the survival is 80%.

With `CCc1ccc(S(=O)(=O)NCc2cccn2Cc2cccc(C)c2)cc1`, the survival is 79%.

As to `CCOC(=O)c1ccc(NC(=O)c2c(NCc3cccc(OC)c3OC)sc3c2CCC3)cc1`, the survival is 77%.

Consider `Fc1ccc(CNc2ccc(N3CCCC3)cc2)cc1`, for which the survival was 97%.

Turning to `CCCCCCSc1ncc(C#N)c(N)n1`, the survival is 84%.

With `CC1(C(=O)NC2CCCCC2)Cc2ccccc2C(=O)N1Cc1ccccc1Cl` (stereo unspecified), the survival is 43% (active).

In the case of `CCCSc1ncc(Cl)c(C(=O)N(Cc2ccc(Cl)cc2)Cc2ccco2)n1`, the survival is 39% (active).

In the case of `Cc1cc(C)cc(OCC(=O)NCCc2nc3ccccc3[nH]2)c1`, the survival is 109%.

Turning to `COc1cccc(N2CCN(C(=O)C3CCC(CNS(=O)(=O)c4ccc(Br)s4)CC3)CC2)c1` (stereo unspecified), the survival was 78%.

Take `O=C(O)CCc1ccc(-c2ccc(Cl)cc2)n1-c1cccc(C(F)(F)F)c1`: the survival is 23% (active).

With `COc1ccccc1N(CC(=O)N1CCC(C)CC1)S(=O)(=O)c1ccc(C)cc1`, the survival is 134%.

On to `CCCn1c(=O)c2sccc2n2c(CCCC(=O)NC3CCCCC3)nnc12`, for which the survival was 80%.

Regarding `CN(C)c1ccc(C(CNS(=O)(=O)c2ccc(F)cc2)N2CCOCC2)cc1` (stereo unspecified), the survival is 92%.

Consider `CCn1ccc2cc(S(=O)(=O)N3CCCN(C(=O)Nc4ccc(C)cc4)CC3)ccc21`, for which the survival was 73%.

Take `CCC(C)OC(=O)/C(C#N)=C/c1ccc(-c2ccc(Br)cc2)o1` (stereo unspecified): the survival is 43% (active).

Values taken from PubChem BioAssay AID463173 (ICCB-Longwood Screening Facility, Harvard Medical School, 2010).
